Bioassay records from PubChem.
Rows were chosen to be rich in hits. Some 4.5% of all compounds tested hit in one or more screens of this group.
ssDAF-12 act – activators of S. stercoralis DAF-12 nuclear receptor; HEK293 ssDAF-12/GRIP1 lit1-tk-luc reporter, luminescence; % of 3 µM dafachronic acid response; activation, % at 6.8 µM; actives 1% (n = 370,000);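 active = activation above the mean over all tested compounds plus 3 SD, cut at about 0.9% in these data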;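 also: 0% = DMSO-only wells and 100% = 3 µM delta7-dafachronic acid wells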
hgDAF-12 ag – agonists of H. glycines DAF-12 nuclear receptor | activation, % at 6.8 µM | HEK293 GAL4-hgDAF12 UAS-luciferase reporter, agonist luminescence; normalized to butyrate control | actives 1.8% (n = 370,000);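 active = activation above a cutoff set at the mean of all screened compounds plus 3 SD, cut at about 10% in these data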;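 also: 0% = DMSO wells and 100% = sodium butyrate wells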
hcDAF12 agonist – H. contortus DAF-12 activation, primary screen; HEK293 hcDAF-12 lit1-tk-luc reporter, luminescence; 0% DMSO, 100% Δ7-dafachronic acid; actives 1.4% (n = 370,000); activation, % at 6.8 µM;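 active = activation above the mean of all tested compounds plus 3 SD, cut at about 5.5% in these data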;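 also: 100% = response to 3 µM Δ7-dafachronic acid high control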
DAX1 inh-1 – inhibits human nuclear receptor DAX1. P51843. HEK293 Gal4-DAX1 luciferase reporter, luminescence. inhibition, % at 6.75 µM. actives 0.99% (n = 340,000). AID 504766;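 active = inhibition above the mean over all tested compounds plus 3 SD, cut at about 4.2% in these data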;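 also: 0% = DAX1-transfected cells with DMSO and 100% = empty-vector control cells with DMSO; inhibition shows as a rise in luminescence from relieved DAX1 repression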
FXN GAA850 act – increases GAA850 frataxin promoter reporter activity | activation, % at 6 µM | actives 0.56% (n = 360,000) | HEK293 lucGAA850 FXN promoter luciferase reporter, 24 h; percent of 10 µM SAHA response;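 active = activation above the average of all compounds screened plus 3 SD, cutoff fixed separately per campaign, cut at about 7.5% in these data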;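 also: 0% = DMSO wells and 100% = 10 µM SAHA wells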
DAX1 inh-2 – blocks DAX1 repression of SF-1 activated StAR promoter. HEK293T StAR-luciferase reporter, SF-1/DAX-1 repression relief. inhibition, % at 6.8 µM. actives 1.1% (n = 370,000);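 active = inhibition above the mean over all tested compounds plus 3 SD, cut at about 3.6% in these data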;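 also: 0% = DAX-1 cells with DMSO and 100% = cells lacking DAX-1 with DMSO; higher inhibition means more luminescence from relief of DAX-1 repression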
LXRb hcDAF ctr – LXR-beta agonism as hcDAF-12 counter-screen | shares compounds with hcDAF12 agonist | HEK293 Gal4-LXR tk-luc reporter, luminescence, 24 h; normalized: DMSO 0%, positive control 100% | activation, % at 6.8 µM | 3,400 tested, under 10 active | AID 743027;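 active = mean percent activation of the reporter above a cutoff set as the average over tested compounds plus their standard deviation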
Target sequence (P55055 whole entry, looked up, the tested form may be a part): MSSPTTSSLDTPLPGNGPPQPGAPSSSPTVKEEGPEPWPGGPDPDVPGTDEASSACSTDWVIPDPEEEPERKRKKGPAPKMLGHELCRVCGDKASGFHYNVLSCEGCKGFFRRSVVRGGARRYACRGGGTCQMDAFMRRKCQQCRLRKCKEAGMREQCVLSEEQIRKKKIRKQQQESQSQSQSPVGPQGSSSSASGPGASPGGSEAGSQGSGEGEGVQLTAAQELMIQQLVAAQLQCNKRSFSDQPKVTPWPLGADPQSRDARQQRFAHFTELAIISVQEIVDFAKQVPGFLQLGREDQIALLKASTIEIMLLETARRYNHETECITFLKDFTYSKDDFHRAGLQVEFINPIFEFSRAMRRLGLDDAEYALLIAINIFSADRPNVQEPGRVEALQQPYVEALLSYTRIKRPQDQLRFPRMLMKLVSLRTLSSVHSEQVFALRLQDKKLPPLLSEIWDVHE
hcDAF12 ag – confirmation of H. contortus DAF-12 agonists; shares compounds with hcDAF12 agonist; HEK293 hcDAF-12 lit1-tk-luc reporter, luminescence; % of Δ7-dafachronic acid response; activation, % at 6.8 µM; actives 61% (n = 3,400);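 active = mean activation across triplicate tests above the threshold derived from the earlier primary screen, cut at about 5.5% in these data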;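 also: 0% = DMSO only wells and 100% = 3 µM Δ7-dafachronic acid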
* hit, by the source's call; · = no result given.

SMILES	ssDAF-12 act	hgDAF-12 ag	hcDAF12 agonist	DAX1 inh-1	FXN GAA850 act	DAX1 inh-2	LXRb hcDAF ctr	hcDAF12 ag
Cc1ccc2c(c1)C1CS(=O)(=O)N(Cc3ccccc3)C(=O)N1C2 (configuration not stated)	-1	-1	-2	·	·	-1	·	·
Cc1ccc(C(=O)Nc2ccccc2C(=O)NC(CC(=O)O)C(=O)O)cc1 (configuration not stated)	1	7	7.0*	0	-1	1	0	3
COc1ccc(NC(=O)c2ccc3ccccc3n2)cc1S(=O)(=O)N1CCCCC1	0	5	8.9*	1	5	2	0	4
O=C(Nc1nnc(-c2ccccc2Cl)o1)c1nc2ccccc2s1	1.2*	6	8.8*	1	3	1	0	5
CNc1cc([N+](=O)[O-])ccc1N/C=C/C(=O)c1cccs1	1	3	8.9*	1	2	2	0	5
CCOc1ccc(NC(=O)CSc2nc3c([nH]c4ccccc43)c(=O)n2C)cc1	0	0	9.8*	1	0	1	0	6.2*
C/C(=N/NC(=O)c1cnccn1)c1ccncc1	0	6	0	0	1	1	·	·
C/C(=N\Nc1ccc(Cl)c(C(=O)O)c1)c1ccc(Br)s1	0	3	2	2	-1	0	·	·
Cc1c(C#N)c(=O)c(-[n+]2ccccc2)c([S-])n1-c1ccc(Cl)cc1	-2	2	7.3*	3	0	1	0	0
CN(C)CCCNc1c2c(nc3ccccc13)CCC2	-1	2	7.0*	0	-2	1	0	5
COc1ccc(NC(=O)[C@@]2(CC(=O)O)CC(/C=C/c3ccccc3)=NO2)cc1	0	1	7.9*	1	1	0	0	1
COc1cc(Cl)ccc1OCc1cc(C(=O)NC(C)Cc2cnccn2)no1 (configuration not stated)	1.5*	13*	8.5*	2	3	3	1	6.0*
Nn1c(SCC(=O)N2CCOCC2)nnc1-c1cc(-c2ccc(Cl)cc2)n[nH]1	-1	-1	-2	·	·	0	·	·
O=C(O)/C=C/C(=O)Nc1ccc(-n2ccc(C(F)(F)F)n2)cc1	-1	-2	-1	0	1	-1	·	·
O=C(/C=C/Nc1cccc([N+](=O)[O-])c1)c1cccs1	1.8*	13*	13*	3	3	2	2	14*
COC(=O)c1cc(-c2cccc(OC(F)(F)F)c2)c(=O)n2c1CCC2	-1	-3	1	·	·	-1	·	·
Cc1ccc(-c2cc(C(F)F)n3ncc(C(=O)N4CCCc5ccccc54)c3n2)cc1	-1	0	6.6*	1	3	0	0	-1
COc1ccc2c(CCNC(=O)c3ccc([N+](=O)[O-])cc3)c[nH]c2c1	-2	0	-1	1	0	-1	·	·
C/C(=N\NC(=O)c1ccccc1O)c1cccc(NC(=O)c2ccccc2)c1	1.3*	9	7.0*	3	2	0	0	5
CSc1ncccc1C(=O)OCc1ccc([N+](=O)[O-])cc1	-2	7	0	0	0	0	·	·
Oc1cccc(-c2nnc(-c3cccc(O)c3)nn2)c1	2.3*	2	12*	-5	-3	4.1*	2	17*
O=C(NC1CCCCN(Cc2cccc(Cl)c2)C1=O)c1cccc2nsnc12 (configuration not stated)	-1	-2	1	·	·	0	·	·
COc1ccccc1NC(=O)NC(=O)c1ccccc1	1	9	11*	0	5	0	1	13*
COc1ccccc1CCNC(=O)CSc1nc2c([nH]1)c(=O)n(C)c(=O)n2C	-1	-2	2	·	·	0	·	·
O=C(Nc1nccs1)c1cnc2sccn2c1=O	1.5*	9	8.5*	1	4	2	0	7.6*
SMILES	ssDAF-12 act	hgDAF-12 ag	hcDAF12 agonist	DAX1 inh-1	FXN GAA850 act	DAX1 inh-2	LXRb hcDAF ctr	hcDAF12 ag
C=CCOC(=O)N[C@H](c1ccc2ccccc2c1)[C@H](C)/C=C/CC(=O)OC	-2	1	0	·	·	0	·	·
CN1CCN(CC(=O)Nc2nc(-c3c[nH]c4ccccc34)cs2)CC1	0	4	2	1	-1	2	·	·
Cc1nnc(-n2cccc2)s1	0	-2	7.2*	·	·	1	0	3
CCOC(=O)[C@@]12CCCC3=C1N(CCC3)C(=O)[C@H]2CC(=O)NCCC(C)C	-2	1	-1	·	·	-1	·	·
O=C(CSc1nnc(-c2ccc(Cl)cc2)n1C1CCCCC1)NN=Cc1c(O)ccc2ccccc12	-1	2	-1	·	·	-3	·	·
COc1ccc(OCC(=O)Nc2cc(OC)ccc2N2CCCCC2)cc1	0	1	1	0	1	0	·	·
CCCC(=O)Nc1ccc(-c2nc3cc(C)ccc3o2)cc1	1.7*	13*	12*	0	0	3.9*	1	8.4*
Cc1cc(O)c(C(=O)/C=C/c2ccc(Cl)cc2)c(=O)o1	1	6	13*	1	4	1	0	0
CN1C(=O)c2cc(NC(=O)C3CCOCC3)ccc2OC[C@@H]2O[C@@H](CC(=O)NCc3ccccc3F)CC[C@@H]21	-1	1	0	·	·	1	·	·
COc1ccc(NC(=O)Nc2nnc(-c3cccs3)s2)cc1	-1	4	2	1	4	1	·	·
CC1(C)CC(=O)N(CC(=O)NCc2ccccc2)c2ccccc2S1(=O)=O	-2	1	14*	0	1	0	0	1
O=C(NC(=S)Nc1nc2c(s1)CCCC2)c1ccccc1	1.0*	11*	12*	1	6	2	2	16*
CCC(C)C(=O)OC1CCC=C2C=CC(C)C(CCC3CC(O)CC(=O)O3)C21 (configuration not stated)	-1	5	2	2	-2	1	·	·
O=C(O)Cc1sc(Nc2cccc3ccccc23)nc1-c1ccc(Cl)cc1	0	-1	6.7*	0	2	0	0	2
CC1=CC(C)C(/C=N/N=C(N)N)C(C)C1 (configuration not stated)	-1	0	-1	-1	2	0	·	·
CC(=O)Oc1ccc(C(=O)[C@H]2[C@H]3C(=O)N(c4ccccc4)C(=O)[C@H]3[C@@H]3C=CC=NN32)cc1	0	2	8.1*	3	1	0	0	5
C=CCn1c(SCC(=O)C(C)(C)C)nnc1-c1ccc(Cl)cc1	-1	2	-2	·	·	0	·	·
O=C(c1ccncc1)N1CC[C@H]2[C@H](CCCN2Cc2ccccc2)C1	-1	2	-2	·	·	1	·	·
CCN(CC)C(=O)CSc1ncnc2sccc12	-2	0	0	1	1	-1	·	·
